The source of these data is PubChem BioAssay (NCATS).

Experiment [1] addresses Cytochrome P450 1A2 (Homo sapiens) (UniProt P05177). Kind of experiment: p450-cyp1a2 (AID 410; calls by dose curve; note: potency is the fitted concentration of half-maximal effect;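 for activity change, negative = inhibition: -100% = full effect of reference inhibitor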). The gist of the method:
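20nM CYP1A2 with 100uM Luciferin-ME (at Km) in 100mM KPO4; compound preincubated 10 min, NADPH regeneration added, 60 min at room temperature. Luciferin quantified by luminescence after detection reagent; normalized to 57 uM furafylline.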

The target in experiment [2] is Glucocorticoid receptor (Homo sapiens) (UniProt P04150). In words: GR-GFP Redistribution (AID 450;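 active = compounds whose dose series gives a full or clear partial fitted curve of increased nuclear translocation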; note: potency is the fitted concentration of half-maximal effect). The following applies: U2OS GR-GFP nuclear translocation, laser cytometry, 2 h.
Experiment [3] shares this target. In words: GR-EFC Redistribution (AID 451; calls by dose curve; note: potency is the fitted concentration of half-maximal effect). The settings on record: CHO-K1 GR-EFC translocation, beta-gal luminescence, 2 h. The gist of the method:
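CHO-K1 cells stably expressing nuclear-localized β-gal enzyme acceptor and GR fused C-terminally to the enzyme donor fragment; ligand-driven nuclear translocation restores β-gal by complementation. Compounds titrated up to 46 uM final, 2 h at 37 °C; luminescence read.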

The target of experiment [4] is Mitogen-activated protein kinase 10 (Mus musculus) (UniProt Q61831). Kind of experiment: JNK3 AlphaScreen Assay (AID 530; active = well fitted curve in either direction with a large enough effect, not every such curve was filed as active;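 note: kinase came from lysate of stimulated human HepG2 cells; signal reports phosphorylation of biotinylated GST-cJun 1-79 at Ser73 with 10 µM ATP; % is set by controls: 0 for no effect and ±100 for the full control effect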). The gist of the method:
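Inhibitors reduce antibody binding to phosphorylated biotin-cJun, lowering AlphaScreen luminescence. Lysates from HepG2 cells pre-activated by IL-1beta plus TNF-alpha supplied JNK3; compounds were titrated.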

For experiment [5], the target named is 3',5'-cyclic-AMP phosphodiesterase 4B (Homo sapiens) (UniProt Q07343). Kind of experiment: qHTS Assay for Inhibitors of PDE-IV (AID 607; active = well fitted activation curve with a large enough effect in the main read-out, with a control signal flat, not every such curve was filed as active; note: % of control where 0% means no effect). The gist of the method:
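HEK293 ACTOne cells with CNG channel (1000/well), endogenous PDE4; membrane potential dye, compounds up to 22.9 uM final. Fluorescence Ex 535/Em 590; RO 20-1724 (100 uM final) as reference.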

Experiment [6] is described as follows: qHTS Assay for Lipid Storage Modulators (AID 1519; calls by dose curve). The settings on record: Drosophila S3 cells, BODIPY lipid droplet/cell ratio, laser cytometry, cells loaded with oleic acid. The gist of the method:
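Cells seeded at 5,000 per well were treated with compounds over a concentration series and loaded with oleic acid (400 uM, as added). Lipid droplet fluorescence (488 nm excitation, 500-530 nm channel) was read by laser-scanning cytometry and normalized to 20 uM Triacsin C.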
In general terms: Quantitative high-throughput screening tests each substance at several concentrations.

The target of experiment [7] is Ubiquitin carboxyl-terminal hydrolase 1 (Homo sapiens) (UniProt O94782). Kind of experiment: Inhibitors of USP1/UAF1: Pilot qHTS (AID 504865).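 Note: rhodamine fluorescence freed from ubiquitin-rhodamine substrate followed over time; top concentration of the series differs between compounds; % is set by controls: 0 for no effect and ±100 for the full control effect; nearly all actives have a fitted effect of over 35% in size.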 The gist of the method: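 In 50mM HEPES pH 7.8 containing 0.5mM EDTA, 1mM TCEP, 0.1 mg/ml BSA and 0.01% Tween-20, 1nM USP1/UAF1 is exposed to compound for 15 min, then Ub-Rho (150nM final) is added and fluorescence is read over time.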

Experiment [8] addresses DNA dC->dU-editing enzyme APOBEC-3G (Homo sapiens) (UniProt Q9HC16). Kind of experiment: qHTS for inhibitors of Vif-A3G interactions: Validation (AID 588379). Note: 0% is about no effect. The gist of the method: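 HeLa cells stably expressing Vif and A3G-eYFP, 700 cells/well, incubated overnight at 37 deg C, then exposed to compound overnight at 37 deg C. Inhibition of Vif-mediated degradation read as increased yellow fluorescence (Ex 488/Em 500-530) by laser-scanning cytometry.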

Experiment [9] deals with Zika virus NS2B-NS3 protease. Kind of experiment: Primary screen GU AMC qHTS for Zika virus inhibitors (AID 1347154).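 Note: 0% = no-inhibitor control and -100% = no-enzyme control; nearly all actives have a fitted effect of over 70% in size.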 The gist of the method:
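Unlinked Zika NS2B hydrophilic domain/NS3 protease domain noncovalent complex (25 nM final) in 10 mM Tris-HCl pH 8.0, 0.01% Tween 20, with AMC peptide substrate. Fluorescence (ex 340, em 450 nm) change over 15 min, room temperature; percent inhibition fitted to 4-parameter Hill equation.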

Experiment [10] can be described thus: Counterscreen qHTS for small molecule stabilizers of the endoplasmic reticulum resident proteome: GLuc-NoTag assay (AID 1508627).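 Note: SH-SY5Y cells given compound then 100 nM thapsigargin to empty ER calcium; 0% = thapsigargin alone and -100% = DMSO vehicle control.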 The gist of the method:
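SH-SY5Y cells stably expressing constitutively secreted GLuc (no SERCaMP tag) were pre-incubated 5 h, treated with compound for 19 h, then 100 nM thapsigargin for 4 h at 37C; medium GLuc read by coelenterazine luminescence.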
For orientation: A counterscreen serves to expose hits that act by an unwanted route or on another target.

Experiment [11] can be described thus: Confirmatory qHTS for small molecule stabilizers of the endoplasmic reticulum resident proteome: Secreted ER Calcium Modulated Protein (SERCaMP) assay (AID 1508628). Note: nearly all actives have a fitted effect of over 40% in size. Note: potency is the fitted concentration of half-maximal effect. The gist of the method:
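SH-SY5Y cells stably expressing GLuc-SERCaMP, treated 16 h with compound (primary 1.53, 7.67, 38.3 uM; confirmation 11 concentrations, up to 76.6 uM), then 100 nM thapsigargin for 4 h. Secreted Gaussia luciferase in medium read by coelenterazine luminescence.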

The nature of experiment [12]: Cell Viability qHTS for small molecule stabilizers of the endoplasmic reticulum resident proteome (AID 1508629).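 Note: human SH-SY5Y neuroblastoma cells carrying the GLuc-SERCaMP reporter; compound exposure about 46 h in total before the viability read; % is set by controls: 0 for no effect and ±100 for the full control effect.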 The following applies: cell viability counter-screen, 100 nM thapsigargin for final 4 h.
Experiment [13] has as its target Cytochrome P450 2D6 (Homo sapiens) (UniProt P10635). Kind of experiment: qHTS Assay for Inhibitors and Substrates of Cytochrome P450 2D6 (AID 891). Note: potency is the fitted concentration of half-maximal effect; nearly all actives have a fitted effect of over 60% in size. The gist of the method: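 Human CYP2D6 (5 nM) with 30 uM Luciferin-ME EGE (at Km) in 100 mM KPO4, compound preincubated 10 min, then NADPH regeneration system for 60 min at room temperature. Luciferin read by luminescence; normalized to 1.43 uM quinidine.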

In experiment [14] the target is Calcium and integrin-binding protein 1 (Homo sapiens) (UniProt Q99828). Kind of experiment: Primary qHTS for Identification of Calcium Integrin Binding Protein 1 (CIB1) Competitor (AID 1508620).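 Note: GST tagged CIB1 binding a fluorescein labelled alphaIIb integrin peptide tracer; top concentration of the series differs between compounds; % is set by controls: 0 for no effect and ±100 for the full control effect.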 The gist of the method:
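Fluorescence polarization competition: CIB1-GST (1 uM final) preincubated with compound 15 min at room temperature, then FITC-labeled alphaIIb peptide (100 nM final) added for another 15 min. Polarization read at Ex 480/Em 540.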

Experiment [15] in a line: Primary qHTS for small molecule stabilizers of the endoplasmic reticulum resident proteome: Secreted ER Calcium Modulated Protein (SERCaMP) assay (AID 1508630). Note: % is set by controls: 0 for no effect and ±100 for the full control effect. The gist of the method: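 GLuc-SERCaMP-expressing SH-SY5Y cells, pretreated 16 h with compound, are challenged with thapsigargin to empty ER calcium stores; after 4 h, coelenterazine is added directly to the medium and luminescence is imaged.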

Experiment [16] addresses Cytochrome P450 2C9 (Homo sapiens) (UniProt P11712). In words: qHTS Assay for Inhibitors and Substrates of Cytochrome P450 2C9 (AID 883). Note: % is set by controls: 0 for no effect and ±100 for the full control effect; nearly all actives have a fitted effect of over 60% in size. The gist of the method: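 CYP2C9 deoxyluciferin hydroxylation, 37C, 60 min with NADPH regeneration; 10nM enzyme, 100uM Luciferin-H (KM). Glo detection reagent stopped reaction; luminescence normalized to sulphaphenazole (57uM) full inhibition.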

Structures are written as SMILES. Records with an inconclusive call do not appear. The source made the active and inactive calls. Unless noted, calls come from the whole dose curve; as a rule, active = well fitted curve in the direction sought with a large enough effect; inconclusive = small, poorly fitted or top-dose-only effect, or another doubt; inactive = no such curve, though single readings can be large; an effect the other way counts as inactive or inconclusive.

Cytochrome P450 1A2 (Homo sapiens), sequence (P05177 whole entry, looked up): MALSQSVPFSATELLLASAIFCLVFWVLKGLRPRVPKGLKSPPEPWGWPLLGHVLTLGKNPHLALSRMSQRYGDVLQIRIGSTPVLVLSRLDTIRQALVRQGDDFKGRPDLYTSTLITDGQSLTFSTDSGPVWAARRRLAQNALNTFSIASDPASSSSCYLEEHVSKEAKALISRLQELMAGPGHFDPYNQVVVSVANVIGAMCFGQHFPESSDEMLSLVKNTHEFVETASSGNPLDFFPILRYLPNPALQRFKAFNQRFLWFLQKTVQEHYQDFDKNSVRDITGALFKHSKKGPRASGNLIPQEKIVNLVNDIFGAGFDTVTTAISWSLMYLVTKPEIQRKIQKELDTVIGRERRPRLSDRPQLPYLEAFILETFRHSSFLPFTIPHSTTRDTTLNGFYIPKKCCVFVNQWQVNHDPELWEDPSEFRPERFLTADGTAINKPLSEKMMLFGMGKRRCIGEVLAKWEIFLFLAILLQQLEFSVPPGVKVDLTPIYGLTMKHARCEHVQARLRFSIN
DNA dC->dU-editing enzyme APOBEC-3G (Homo sapiens), sequence (Q9HC16 whole entry, looked up): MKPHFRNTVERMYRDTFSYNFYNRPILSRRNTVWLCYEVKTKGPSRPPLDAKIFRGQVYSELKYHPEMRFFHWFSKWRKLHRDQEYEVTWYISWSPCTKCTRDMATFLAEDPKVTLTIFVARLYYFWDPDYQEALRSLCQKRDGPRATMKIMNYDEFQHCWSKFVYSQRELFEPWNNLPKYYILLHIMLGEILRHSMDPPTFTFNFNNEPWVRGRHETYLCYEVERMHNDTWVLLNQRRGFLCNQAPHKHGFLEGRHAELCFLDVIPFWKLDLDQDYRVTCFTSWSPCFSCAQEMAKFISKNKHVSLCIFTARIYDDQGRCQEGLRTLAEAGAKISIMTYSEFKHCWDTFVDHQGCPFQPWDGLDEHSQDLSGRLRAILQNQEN
Glucocorticoid receptor (Homo sapiens), sequence (P04150 whole entry, looked up): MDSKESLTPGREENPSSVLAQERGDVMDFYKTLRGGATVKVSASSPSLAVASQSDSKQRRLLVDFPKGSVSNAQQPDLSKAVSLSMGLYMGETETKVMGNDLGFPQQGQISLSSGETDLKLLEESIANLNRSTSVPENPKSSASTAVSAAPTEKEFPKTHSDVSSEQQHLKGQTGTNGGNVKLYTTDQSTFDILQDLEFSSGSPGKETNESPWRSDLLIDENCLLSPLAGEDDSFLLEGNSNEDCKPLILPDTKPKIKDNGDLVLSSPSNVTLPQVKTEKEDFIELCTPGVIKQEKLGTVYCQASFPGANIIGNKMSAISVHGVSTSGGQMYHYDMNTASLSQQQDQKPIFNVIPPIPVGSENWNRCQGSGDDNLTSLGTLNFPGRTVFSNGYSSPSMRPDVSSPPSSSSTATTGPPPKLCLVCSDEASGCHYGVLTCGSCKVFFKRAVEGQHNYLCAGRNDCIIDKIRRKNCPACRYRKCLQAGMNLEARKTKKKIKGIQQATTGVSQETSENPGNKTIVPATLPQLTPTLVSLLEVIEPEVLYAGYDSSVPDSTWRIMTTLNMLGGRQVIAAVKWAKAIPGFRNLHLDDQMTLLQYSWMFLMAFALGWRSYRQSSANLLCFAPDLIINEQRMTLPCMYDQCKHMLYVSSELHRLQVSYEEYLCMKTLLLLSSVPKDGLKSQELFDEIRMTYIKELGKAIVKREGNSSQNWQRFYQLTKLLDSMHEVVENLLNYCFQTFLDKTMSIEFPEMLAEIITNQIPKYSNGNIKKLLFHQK
Ubiquitin carboxyl-terminal hydrolase 1 (Homo sapiens), sequence (O94782 whole entry, looked up): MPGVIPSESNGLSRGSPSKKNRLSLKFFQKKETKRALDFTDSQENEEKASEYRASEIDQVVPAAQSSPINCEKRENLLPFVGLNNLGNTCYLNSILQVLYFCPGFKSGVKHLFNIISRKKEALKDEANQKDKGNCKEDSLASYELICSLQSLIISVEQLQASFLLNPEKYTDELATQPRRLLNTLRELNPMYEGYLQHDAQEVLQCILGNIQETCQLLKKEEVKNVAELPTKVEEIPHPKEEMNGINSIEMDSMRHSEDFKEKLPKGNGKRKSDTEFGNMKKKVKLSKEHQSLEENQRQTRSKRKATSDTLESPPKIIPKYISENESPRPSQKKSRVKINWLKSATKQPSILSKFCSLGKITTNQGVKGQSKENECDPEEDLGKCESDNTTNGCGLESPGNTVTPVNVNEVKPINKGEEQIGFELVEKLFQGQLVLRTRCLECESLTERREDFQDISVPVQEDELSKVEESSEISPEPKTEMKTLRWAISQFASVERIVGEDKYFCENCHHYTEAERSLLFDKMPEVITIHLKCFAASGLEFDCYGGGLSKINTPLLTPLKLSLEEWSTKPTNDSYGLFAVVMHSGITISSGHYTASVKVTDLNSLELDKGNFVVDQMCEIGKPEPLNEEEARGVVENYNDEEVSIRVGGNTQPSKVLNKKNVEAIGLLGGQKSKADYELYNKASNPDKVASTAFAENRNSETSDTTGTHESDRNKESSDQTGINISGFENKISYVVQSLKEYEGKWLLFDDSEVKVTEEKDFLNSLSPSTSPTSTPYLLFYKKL
3',5'-cyclic-AMP phosphodiesterase 4B (Homo sapiens), sequence (Q07343 whole entry, looked up): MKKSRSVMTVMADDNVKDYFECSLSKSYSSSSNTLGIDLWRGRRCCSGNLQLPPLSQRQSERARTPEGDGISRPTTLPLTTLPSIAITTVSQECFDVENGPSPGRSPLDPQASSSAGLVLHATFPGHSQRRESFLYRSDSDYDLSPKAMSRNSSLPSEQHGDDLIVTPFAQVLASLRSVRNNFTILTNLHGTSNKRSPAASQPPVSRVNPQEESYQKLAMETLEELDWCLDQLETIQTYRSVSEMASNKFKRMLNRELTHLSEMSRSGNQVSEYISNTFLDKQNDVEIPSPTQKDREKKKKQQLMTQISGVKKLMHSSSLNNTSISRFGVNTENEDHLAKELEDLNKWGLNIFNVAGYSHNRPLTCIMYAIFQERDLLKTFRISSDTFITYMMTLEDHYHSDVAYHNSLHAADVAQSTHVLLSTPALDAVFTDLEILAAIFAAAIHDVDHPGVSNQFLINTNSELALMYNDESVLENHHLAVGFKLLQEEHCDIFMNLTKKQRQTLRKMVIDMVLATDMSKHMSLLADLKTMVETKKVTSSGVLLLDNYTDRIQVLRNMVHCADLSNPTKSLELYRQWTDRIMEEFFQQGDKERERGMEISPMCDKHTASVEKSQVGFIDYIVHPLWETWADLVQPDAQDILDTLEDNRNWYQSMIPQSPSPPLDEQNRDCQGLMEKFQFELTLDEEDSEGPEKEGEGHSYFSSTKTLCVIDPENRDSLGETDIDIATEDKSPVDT
Cytochrome P450 2C9 (Homo sapiens), sequence (P11712 whole entry, looked up): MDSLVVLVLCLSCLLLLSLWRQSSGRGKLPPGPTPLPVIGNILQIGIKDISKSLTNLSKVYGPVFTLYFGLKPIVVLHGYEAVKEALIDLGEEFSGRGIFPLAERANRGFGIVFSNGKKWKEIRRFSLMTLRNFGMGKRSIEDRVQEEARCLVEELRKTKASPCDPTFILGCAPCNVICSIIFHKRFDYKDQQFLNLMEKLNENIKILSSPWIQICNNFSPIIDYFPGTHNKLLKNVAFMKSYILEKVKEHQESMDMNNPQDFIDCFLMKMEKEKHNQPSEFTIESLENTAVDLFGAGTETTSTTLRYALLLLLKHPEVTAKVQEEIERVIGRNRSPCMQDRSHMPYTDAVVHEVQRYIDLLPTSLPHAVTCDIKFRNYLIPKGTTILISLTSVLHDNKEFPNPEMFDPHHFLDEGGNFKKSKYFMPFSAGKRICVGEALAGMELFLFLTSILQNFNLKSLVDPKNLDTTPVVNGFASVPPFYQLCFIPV
Cytochrome P450 2D6 (Homo sapiens), sequence (P10635 whole entry, looked up): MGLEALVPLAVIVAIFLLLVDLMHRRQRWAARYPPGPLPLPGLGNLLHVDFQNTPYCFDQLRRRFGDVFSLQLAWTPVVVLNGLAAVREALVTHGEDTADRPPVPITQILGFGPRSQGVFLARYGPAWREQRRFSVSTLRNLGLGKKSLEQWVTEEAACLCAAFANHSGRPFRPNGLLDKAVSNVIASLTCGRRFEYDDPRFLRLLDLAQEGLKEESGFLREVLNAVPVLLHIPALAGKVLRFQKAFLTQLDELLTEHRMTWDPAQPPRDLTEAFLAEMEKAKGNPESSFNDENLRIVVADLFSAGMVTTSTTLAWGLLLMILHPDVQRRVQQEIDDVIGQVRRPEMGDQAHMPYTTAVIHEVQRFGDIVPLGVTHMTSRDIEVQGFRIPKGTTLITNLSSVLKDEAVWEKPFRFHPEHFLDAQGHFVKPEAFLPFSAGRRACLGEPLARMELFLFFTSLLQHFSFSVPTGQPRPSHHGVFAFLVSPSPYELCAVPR
Calcium and integrin-binding protein 1 (Homo sapiens), sequence (Q99828 whole entry, looked up): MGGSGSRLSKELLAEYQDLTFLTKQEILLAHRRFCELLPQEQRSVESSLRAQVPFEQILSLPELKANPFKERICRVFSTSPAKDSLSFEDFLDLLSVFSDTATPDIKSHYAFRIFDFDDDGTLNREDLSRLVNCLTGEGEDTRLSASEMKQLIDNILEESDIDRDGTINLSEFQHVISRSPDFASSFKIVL

`COc1ccc(NS(=O)(=O)c2ccc(I)cc2)cc1N1CCN(C)CC1`: the Potency result in [1], in [4], in experiment [5], in [7], in experiment [8] and in [9] was “inactive” throughout. Also, the Potency result in experiment [10] was “inactive”. Further, the Potency in experiment [2] is > 46 µM (inactive); in experiment [3], > 46 µM (inactive); in experiment [11] it was 7.94 µM (active). In experiment [6] (at 57.5 µM (top of the series)), the activity change, negative = inhibition was 12.5% (inactive). Also, the results for the max response in experiment [6] (measured here: cell count channel max response), in experiment [6] (measured here: lipid channel max response) and in experiment [12] were 18.9%, 28.9% and -15.1% (inactive), respectively.
For the compound `COc1ccc(NC(=O)c2cc(OCCCN(C)C)nn2Cc2ccccc2)cc1`, the Potency entry in experiment [9] and in experiment [10] was “inactive” throughout.
In the case of `COC(=O)c1ccccc1NC(=O)c1ccc(F)cc1`, the Potency was 0.2 µM (active) in experiment [1], > 46 µM (inactive) in [2], > 46 µM (inactive) in experiment [3] and 5.01 µM (active) in experiment [13]. The Potency result in experiment [4], in experiment [8], in experiment [9] and in experiment [15] was “inactive” in each case. In addition, the outcome in experiment [14] was inactive.
For the compound `C[C@@H](NCc1cc(Br)cc2[nH]c(=O)c(=O)[nH]c12)P(=O)(O)O`, the Potency result in [1], in experiment [4], in experiment [5], in experiment [16], in experiment [7] and in experiment [8] was “inactive” each time. Further, the Potency entry in experiment [9], in experiment [10] and in experiment [11] was “inactive” in each case. For the same compound, the Potency in experiment [2] was 0.264 µM (active).
`CC(C)N1CCN(c2ccc(C(=O)c3c(-c4ccc(O)cc4)sc4cc(O)ccc34)cc2)CC1`: the Potency result in experiment [9] and in experiment [10] was “inactive” each time.
